The target in test [1] is Mitogen-activated protein kinase 3 (Homo sapiens) (UniProt P27361). To be noted: at 1 µM.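 Further: values are mean percent inhibition of MAPK3.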
Test [2] has as its target SRSF protein kinase 3 (Homo sapiens) (UniProt Q9UPE1). To be noted: at 0.1 µM.
The target is the same in test [3]. The note with it: at 1 µM.
The target of test [4] is Mitogen-activated protein kinase 14 (Homo sapiens) (UniProt Q16539). The note with it: at 0.1 µM.
For test [5] the target is unchanged. The note with it: at 1 µM.
Test [6] addresses Mitogen-activated protein kinase 11 (Homo sapiens) (UniProt Q15759). To be noted: at 0.1 µM.
For test [7] the target is unchanged. To be noted: at 1 µM.
Test [8] concerns the target T1, Mitogen-activated protein kinase 13 (Homo sapiens) (UniProt O15264).
T1 sequence (whole entry): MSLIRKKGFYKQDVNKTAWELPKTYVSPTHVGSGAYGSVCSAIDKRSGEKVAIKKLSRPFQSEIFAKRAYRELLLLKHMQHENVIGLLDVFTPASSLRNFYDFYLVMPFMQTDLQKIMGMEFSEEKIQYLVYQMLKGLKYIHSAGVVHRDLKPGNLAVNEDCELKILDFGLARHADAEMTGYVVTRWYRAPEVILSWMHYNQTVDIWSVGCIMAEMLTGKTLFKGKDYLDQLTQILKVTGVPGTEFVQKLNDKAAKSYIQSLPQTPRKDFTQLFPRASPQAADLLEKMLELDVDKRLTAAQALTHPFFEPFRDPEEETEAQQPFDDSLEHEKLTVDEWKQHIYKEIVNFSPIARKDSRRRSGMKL
The note with it: at 0.1 µM.

Test [9] has as its target T1, Mitogen-activated protein kinase 13 (Homo sapiens). The note with it: at 1 µM.
For test [10], the target named is T2, Mitogen-activated protein kinase 12 (Homo sapiens) (UniProt P53778).
T2 sequence (whole entry): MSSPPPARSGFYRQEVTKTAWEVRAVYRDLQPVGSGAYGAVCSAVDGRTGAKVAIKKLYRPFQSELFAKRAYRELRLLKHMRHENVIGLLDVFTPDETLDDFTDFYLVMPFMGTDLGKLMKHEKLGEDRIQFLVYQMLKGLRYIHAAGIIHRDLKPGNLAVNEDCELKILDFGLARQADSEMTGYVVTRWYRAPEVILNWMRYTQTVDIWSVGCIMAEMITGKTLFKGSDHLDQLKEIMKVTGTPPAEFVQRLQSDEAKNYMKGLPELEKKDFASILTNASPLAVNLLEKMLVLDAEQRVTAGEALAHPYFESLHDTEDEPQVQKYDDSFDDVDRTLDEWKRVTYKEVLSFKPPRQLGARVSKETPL
The note with it: at 0.1 µM.

The target of test [11] is T2, Mitogen-activated protein kinase 12 (Homo sapiens). To be noted: at 1 µM.
Test [12] concerns the target SRSF protein kinase 1 (Homo sapiens) (UniProt Q96SB4). The note with it: at 0.1 µM.
Test [13] has the same target. To be noted: at 1 µM.
Test [14] concerns the target Phosphatidylinositol 4,5-bisphosphate 3-kinase catalytic subunit alpha isoform (Homo sapiens) (UniProt P42336). To be noted: at 0.1 µM.
The target is the same in test [15]. The note with it: at 1 µM.
The target in test [16] is T3, Phosphatidylinositol 4,5-bisphosphate 3-kinase catalytic subunit delta isoform (Homo sapiens) (UniProt O00329).
T3 sequence (whole entry): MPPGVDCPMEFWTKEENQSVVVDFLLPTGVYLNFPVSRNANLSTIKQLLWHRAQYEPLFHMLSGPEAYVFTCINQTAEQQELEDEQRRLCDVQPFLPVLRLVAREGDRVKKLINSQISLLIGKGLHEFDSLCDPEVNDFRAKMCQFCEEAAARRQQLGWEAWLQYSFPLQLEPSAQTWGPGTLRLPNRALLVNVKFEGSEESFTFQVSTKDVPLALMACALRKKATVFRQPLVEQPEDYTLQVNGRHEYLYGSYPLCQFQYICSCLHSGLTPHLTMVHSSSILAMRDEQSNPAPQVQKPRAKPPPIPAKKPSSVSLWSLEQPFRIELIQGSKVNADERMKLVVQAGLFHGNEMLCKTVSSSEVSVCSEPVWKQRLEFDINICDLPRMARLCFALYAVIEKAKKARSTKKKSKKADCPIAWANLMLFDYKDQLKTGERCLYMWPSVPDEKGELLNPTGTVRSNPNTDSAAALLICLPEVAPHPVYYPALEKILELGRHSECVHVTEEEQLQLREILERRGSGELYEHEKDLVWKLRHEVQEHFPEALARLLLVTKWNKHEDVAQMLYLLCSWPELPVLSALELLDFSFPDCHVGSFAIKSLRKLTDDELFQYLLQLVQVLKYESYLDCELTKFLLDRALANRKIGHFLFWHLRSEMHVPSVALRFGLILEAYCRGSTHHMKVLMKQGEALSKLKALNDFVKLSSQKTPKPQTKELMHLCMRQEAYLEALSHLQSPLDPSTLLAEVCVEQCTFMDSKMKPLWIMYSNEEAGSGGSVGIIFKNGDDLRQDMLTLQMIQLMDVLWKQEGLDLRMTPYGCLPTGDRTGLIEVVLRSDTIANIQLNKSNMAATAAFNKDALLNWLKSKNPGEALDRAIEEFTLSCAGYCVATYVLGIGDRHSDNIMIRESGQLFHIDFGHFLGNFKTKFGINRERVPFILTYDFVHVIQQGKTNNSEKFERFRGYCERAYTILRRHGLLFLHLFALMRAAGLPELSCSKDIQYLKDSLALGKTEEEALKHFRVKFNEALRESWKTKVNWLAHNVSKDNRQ
To be noted: at 0.1 µM.

For test [17], the target named is T3, Phosphatidylinositol 4,5-bisphosphate 3-kinase catalytic subunit delta isoform (Homo sapiens). The note with it: at 1 µM.
For test [18], the target named is Phosphatidylinositol 4-kinase beta (Homo sapiens) (UniProt Q9UBF8). To be noted: at 0.1 µM.
Chain of Phosphatidylinositol 4-kinase beta (Homo sapiens) (Q9UBF8 2-816 limits assumed): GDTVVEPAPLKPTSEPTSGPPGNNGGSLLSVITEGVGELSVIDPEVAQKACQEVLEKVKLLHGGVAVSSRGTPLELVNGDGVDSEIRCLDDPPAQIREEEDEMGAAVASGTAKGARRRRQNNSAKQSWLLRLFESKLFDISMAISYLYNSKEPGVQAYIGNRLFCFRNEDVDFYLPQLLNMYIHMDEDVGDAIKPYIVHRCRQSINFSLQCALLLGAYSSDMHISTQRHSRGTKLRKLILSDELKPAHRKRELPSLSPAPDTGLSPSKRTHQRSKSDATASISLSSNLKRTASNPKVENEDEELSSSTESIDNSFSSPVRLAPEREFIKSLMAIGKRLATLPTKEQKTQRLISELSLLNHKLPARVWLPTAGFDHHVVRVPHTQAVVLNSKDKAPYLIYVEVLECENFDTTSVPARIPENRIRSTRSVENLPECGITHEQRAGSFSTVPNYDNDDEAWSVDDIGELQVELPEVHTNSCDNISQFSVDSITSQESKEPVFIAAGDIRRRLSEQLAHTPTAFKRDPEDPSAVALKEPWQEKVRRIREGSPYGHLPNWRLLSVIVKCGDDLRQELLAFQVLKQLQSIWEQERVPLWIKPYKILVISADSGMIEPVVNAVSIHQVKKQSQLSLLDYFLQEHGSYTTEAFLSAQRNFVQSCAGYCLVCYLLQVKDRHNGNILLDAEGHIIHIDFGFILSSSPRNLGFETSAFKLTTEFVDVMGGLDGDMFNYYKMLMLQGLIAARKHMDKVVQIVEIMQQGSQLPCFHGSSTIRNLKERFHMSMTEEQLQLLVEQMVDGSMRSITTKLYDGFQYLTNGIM
Test [19] shares this target. The note with it: at 1 µM.
Test [20] addresses Sphingosine kinase 1 (Homo sapiens) (UniProt Q9NYA1). To be noted: at 0.1 µM.

This is an account of results in ChEMBL document CHEMBL1961873, “Compounds: GSK PKIS; Assays: Nanosyn kinase panel” (2012).

Molecules are shown by their SMILES.

Chain of Mitogen-activated protein kinase 3 (Homo sapiens) (P27361 whole entry): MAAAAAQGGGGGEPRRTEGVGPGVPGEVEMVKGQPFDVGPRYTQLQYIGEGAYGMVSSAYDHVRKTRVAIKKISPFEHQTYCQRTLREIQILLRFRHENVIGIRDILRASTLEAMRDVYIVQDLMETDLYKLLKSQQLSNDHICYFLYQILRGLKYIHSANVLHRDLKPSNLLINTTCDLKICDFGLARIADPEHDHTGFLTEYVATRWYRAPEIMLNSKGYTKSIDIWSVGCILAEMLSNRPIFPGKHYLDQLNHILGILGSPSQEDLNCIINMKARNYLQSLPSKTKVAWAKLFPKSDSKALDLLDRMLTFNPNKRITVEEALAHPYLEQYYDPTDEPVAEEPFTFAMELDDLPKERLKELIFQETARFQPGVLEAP
Chain of Sphingosine kinase 1 (Homo sapiens) (Q9NYA1 whole entry): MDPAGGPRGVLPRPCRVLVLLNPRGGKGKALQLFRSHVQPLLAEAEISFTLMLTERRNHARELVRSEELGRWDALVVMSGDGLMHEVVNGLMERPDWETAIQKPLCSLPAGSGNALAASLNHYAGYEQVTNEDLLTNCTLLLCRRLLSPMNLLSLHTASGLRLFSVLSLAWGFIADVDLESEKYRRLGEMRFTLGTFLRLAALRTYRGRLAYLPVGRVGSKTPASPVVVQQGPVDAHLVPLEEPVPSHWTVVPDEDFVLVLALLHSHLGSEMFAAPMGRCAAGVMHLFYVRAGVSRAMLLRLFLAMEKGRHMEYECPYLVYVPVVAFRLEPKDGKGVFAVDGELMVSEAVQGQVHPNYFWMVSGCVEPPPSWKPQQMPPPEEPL
Chain of Phosphatidylinositol 4,5-bisphosphate 3-kinase catalytic subunit alpha isoform (Homo sapiens) (P42336 whole entry, canonical isoform): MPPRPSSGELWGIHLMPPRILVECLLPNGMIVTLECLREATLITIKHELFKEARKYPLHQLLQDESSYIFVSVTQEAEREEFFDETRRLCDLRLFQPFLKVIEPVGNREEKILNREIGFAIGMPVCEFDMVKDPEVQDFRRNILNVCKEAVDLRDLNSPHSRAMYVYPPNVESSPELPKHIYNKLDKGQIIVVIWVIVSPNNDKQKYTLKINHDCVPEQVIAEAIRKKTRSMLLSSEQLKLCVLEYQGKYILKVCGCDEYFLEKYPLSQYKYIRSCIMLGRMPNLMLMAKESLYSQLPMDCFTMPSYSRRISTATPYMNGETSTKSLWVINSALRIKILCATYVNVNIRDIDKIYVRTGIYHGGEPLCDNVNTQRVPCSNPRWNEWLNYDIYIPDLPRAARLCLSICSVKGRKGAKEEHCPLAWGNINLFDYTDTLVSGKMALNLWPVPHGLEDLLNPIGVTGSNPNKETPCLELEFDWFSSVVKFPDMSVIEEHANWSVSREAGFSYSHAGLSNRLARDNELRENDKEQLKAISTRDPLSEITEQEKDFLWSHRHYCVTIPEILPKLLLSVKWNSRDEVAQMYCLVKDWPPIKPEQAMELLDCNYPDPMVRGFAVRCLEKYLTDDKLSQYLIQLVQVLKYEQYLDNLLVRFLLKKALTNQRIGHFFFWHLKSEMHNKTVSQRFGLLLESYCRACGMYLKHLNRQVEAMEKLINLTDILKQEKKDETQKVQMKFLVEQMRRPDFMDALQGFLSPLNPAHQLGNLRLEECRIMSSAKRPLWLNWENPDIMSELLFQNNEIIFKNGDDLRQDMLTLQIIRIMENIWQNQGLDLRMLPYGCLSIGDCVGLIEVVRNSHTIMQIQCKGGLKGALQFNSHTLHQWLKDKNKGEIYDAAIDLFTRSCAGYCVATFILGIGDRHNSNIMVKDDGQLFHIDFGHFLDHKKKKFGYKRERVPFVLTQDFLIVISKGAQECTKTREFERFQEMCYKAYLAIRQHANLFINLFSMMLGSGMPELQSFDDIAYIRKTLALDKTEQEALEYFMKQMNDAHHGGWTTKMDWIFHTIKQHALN
Chain of Mitogen-activated protein kinase 14 (Homo sapiens) (Q16539 whole entry): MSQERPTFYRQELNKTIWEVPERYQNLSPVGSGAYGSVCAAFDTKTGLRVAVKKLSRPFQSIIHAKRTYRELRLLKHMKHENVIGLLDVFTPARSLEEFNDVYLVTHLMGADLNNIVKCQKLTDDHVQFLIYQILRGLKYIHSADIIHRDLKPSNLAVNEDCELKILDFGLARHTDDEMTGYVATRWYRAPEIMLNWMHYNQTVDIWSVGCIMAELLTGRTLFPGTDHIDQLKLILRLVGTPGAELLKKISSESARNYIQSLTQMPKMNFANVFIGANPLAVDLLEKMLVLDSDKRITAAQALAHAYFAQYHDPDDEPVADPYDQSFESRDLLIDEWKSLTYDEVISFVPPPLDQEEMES
Chain of SRSF protein kinase 1 (Homo sapiens) (Q96SB4 whole entry): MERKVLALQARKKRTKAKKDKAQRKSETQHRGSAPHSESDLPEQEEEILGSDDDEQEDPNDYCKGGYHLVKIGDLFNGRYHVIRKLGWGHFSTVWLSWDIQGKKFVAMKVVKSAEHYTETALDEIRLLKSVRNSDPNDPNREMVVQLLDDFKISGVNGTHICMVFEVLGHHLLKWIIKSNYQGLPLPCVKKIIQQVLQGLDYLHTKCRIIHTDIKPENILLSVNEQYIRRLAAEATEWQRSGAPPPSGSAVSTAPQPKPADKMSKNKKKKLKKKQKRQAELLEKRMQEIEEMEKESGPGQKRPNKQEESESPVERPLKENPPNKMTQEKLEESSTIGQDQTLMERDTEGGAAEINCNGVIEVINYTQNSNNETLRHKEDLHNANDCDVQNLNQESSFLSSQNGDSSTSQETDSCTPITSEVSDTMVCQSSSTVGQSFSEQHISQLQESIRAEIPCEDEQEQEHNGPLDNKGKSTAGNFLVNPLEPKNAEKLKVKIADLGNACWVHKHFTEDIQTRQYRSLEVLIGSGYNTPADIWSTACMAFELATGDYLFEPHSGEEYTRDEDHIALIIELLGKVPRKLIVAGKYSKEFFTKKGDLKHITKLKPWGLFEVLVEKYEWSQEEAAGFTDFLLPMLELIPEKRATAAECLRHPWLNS
Chain of SRSF protein kinase 3 (Homo sapiens) (Q9UPE1 whole entry): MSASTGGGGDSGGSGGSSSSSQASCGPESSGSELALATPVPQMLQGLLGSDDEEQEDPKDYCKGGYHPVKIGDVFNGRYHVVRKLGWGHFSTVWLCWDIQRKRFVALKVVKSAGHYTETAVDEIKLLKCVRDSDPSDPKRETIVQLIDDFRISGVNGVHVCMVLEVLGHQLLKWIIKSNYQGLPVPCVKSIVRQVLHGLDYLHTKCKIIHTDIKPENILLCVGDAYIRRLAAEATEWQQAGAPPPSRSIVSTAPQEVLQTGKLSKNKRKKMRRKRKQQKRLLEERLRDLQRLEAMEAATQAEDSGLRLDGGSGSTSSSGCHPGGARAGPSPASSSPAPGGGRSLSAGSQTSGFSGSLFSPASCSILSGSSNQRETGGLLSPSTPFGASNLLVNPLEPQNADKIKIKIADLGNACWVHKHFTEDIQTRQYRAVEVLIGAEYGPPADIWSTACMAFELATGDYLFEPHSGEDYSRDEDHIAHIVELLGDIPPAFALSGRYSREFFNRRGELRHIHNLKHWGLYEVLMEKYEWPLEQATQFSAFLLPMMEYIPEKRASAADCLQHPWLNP
Chain of Mitogen-activated protein kinase 11 (Homo sapiens) (Q15759 whole entry): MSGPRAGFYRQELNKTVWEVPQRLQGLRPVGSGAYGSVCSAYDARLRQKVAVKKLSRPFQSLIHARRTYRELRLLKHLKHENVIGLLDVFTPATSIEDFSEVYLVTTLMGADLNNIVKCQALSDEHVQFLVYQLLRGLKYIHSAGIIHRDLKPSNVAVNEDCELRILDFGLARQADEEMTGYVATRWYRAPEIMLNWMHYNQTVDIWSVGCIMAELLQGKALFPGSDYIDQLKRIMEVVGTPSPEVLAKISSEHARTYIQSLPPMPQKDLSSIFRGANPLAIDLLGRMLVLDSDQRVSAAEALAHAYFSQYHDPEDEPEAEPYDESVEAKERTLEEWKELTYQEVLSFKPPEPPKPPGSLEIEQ

Broadly, the inhibition is the drop in the measured response relative to a control, in per cent. With `NCc1ccc(-c2nc(-c3ccc(Cl)c(O)c3)c(-c3ccncc3)[nH]2)cc1`, the inhibition in test [1] was 0.95%; in test [2], -2.12%; in test [3], -2.01%; in test [4] it was 41%; in [5] it was 77.1%; in test [6], 13.6%. The inhibition in test [7] is 54%; in test [8], -0.52%; in [9], 1.79%; in test [10], -0.97%; in [11], 2.04%; in [12], -1.76%. Besides, the inhibition is -4.18% in [13]; -0.47% in [14]; 3.94% in test [15]; 0.9% in test [16]; 6.6% in [17]; -3.9% in [18]. For the same compound, the inhibition in test [19] was -2.79%; in [20], 2.55%.

Take `O=C(Nc1n[nH]c2nc(-c3ccco3)c(Br)cc12)C1CC1`: the inhibition in test [1] was 2.64%; in [2], -0.09%; in test [3], -0.41%; in test [4], 2.53%; in test [5], 6.49%; in test [6] it was 3.09%. Moreover, the inhibition in test [7] is 3.71%; in test [8] it was 1.46%; in test [9] it was 2.57%; in test [10], 2.55%; in test [11], 2.11%; in test [12], -4.07%. For the same compound, the inhibition in [13] was -5.19%; in [14], 5.44%; in [15], 4.94%; in test [16], 2.6%; in [17], 3.08%; in test [18], 0.77%. Moreover, the results for the inhibition in [19] and in test [20] were 5.14% and 0.46%, respectively.

As to `COc1cc2ncn(-c3cc(O[C@H](C)c4ccccc4Cl)c(C(N)=O)s3)c2cc1OC`, the inhibition is 4.54% in test [1]; -0.2% in test [2]; 8.42% in test [3]; 5.73% in test [4]; 6.35% in test [5]; 3.71% in [6]. For the same compound, the inhibition in test [7] turned out to be 4.9%; in [8], 2.38%; in [9], 3.77%; in test [10], 2.99%; in test [11] it was 3.72%; in test [12], 0.35%. Also, the inhibition in [13] amounted to 7.77%; in test [14], 7.21%; in test [15], 36.1%; in test [16], 13.6%; in test [17], 59.9%; in test [18], 2.43%. Also, the inhibition in [19] was -0.59%; in test [20], 1.83%.

`COC(=O)Nc1nc2cc(Oc3ccc(NC(=O)Nc4cccc(C(=O)O)c4)cc3)ccc2[nH]1`: the inhibition in test [1] is 2.25%; in test [2], 1.98%; in [3], 3.99%; in test [4], -1.1%; in test [5], 1.12%; in test [6] it was 0.94%. For the same compound, the inhibition in test [7] was -1.18%; in test [8], -0.17%; in [9] it was -0.69%; in [10] it was 0.51%; in [11] it was -0.37%; in [12], -0.09%. Further, the inhibition is 3.15% in test [13]; -0.54% in [14]; -3.19% in [15]; -1.33% in [16]; -1.97% in test [17]; 2.72% in test [18]. Further, the values for the inhibition in [19] and in [20] were -1.03% and 0.94%, respectively.

For the compound `CS(=O)(=O)CCNCc1ccc(-c2ccc3ncnc(Nc4ccc(OCc5ccccc5)c(Cl)c4)c3c2)o1`, the inhibition in test [1] was 0.5%; in test [2] it was 2.57%; in test [3] it was 4.72%; in test [4], -0.17%; in [5], 3.25%; in test [6], -1.17%. In addition, the inhibition in test [7] was 0.8%; in [8], 0.47%; in test [9], 2.09%; in test [10], 1.33%; in [11], 6.3%; in test [12], -1.42%. The inhibition in [13] is 1.52%; in [14] it was -1.12%; in [15] it was -0.19%; in test [16], -2.16%; in test [17] it was -1.17%; in test [18] it was -0.03%. For the same compound, the figures for the inhibition in [19] and in test [20] were 3.61% and 1.23%, respectively.

`[O-][S+]1CCN(Cc2ccc(-c3ccc4ncnc(Nc5ccc(OCc6ccccc6)c(F)c5)c4c3)o2)CC1`: the inhibition in test [1] is -0.07%; in test [2] it was -1.09%; in test [3], -1.23%; in test [4], 1.59%; in test [5] it was 8.77%; in test [6], 3.66%. In addition, the inhibition in [7] was 6.24%; in test [8], -1.08%; in test [9], 3.34%; in test [10], 0.27%; in test [11], 2.56%; in [12] it was -2.36%. In addition, the inhibition in test [13] is -4.42%; in [14] it was 1.82%; in [15], 3.14%; in test [16], 2.61%; in [17], 5.44%; in test [18], -0.3%. Besides, the inhibition in test [19] is -1.35%; in [20], -0.6%.
